Test results published in PubChem BioAssay (NCATS).
Values joined by “and” are separate entries in the source; they are usually repeats but may differ in a detail not shown here. Equal values may be shown once. Records with an inconclusive call do not appear. Where a call stands in place of a potency, no number is given. Some compounds were tested as several samples or in several runs, with calls that do not always agree. Active and inactive are the calls of the source. Calls follow the shape of the dose curve; as a rule, active = well fitted curve in the direction sought with a large enough effect; inconclusive = small, poorly fitted or top-dose-only effect, or another doubt; inactive = no such curve, though single readings can be large; an effect the other way counts as inactive or inconclusive.

Target: Cytochrome P450 3A4 (Homo sapiens) (UniProt P08684)
Sequence (P08684 whole entry, looked up): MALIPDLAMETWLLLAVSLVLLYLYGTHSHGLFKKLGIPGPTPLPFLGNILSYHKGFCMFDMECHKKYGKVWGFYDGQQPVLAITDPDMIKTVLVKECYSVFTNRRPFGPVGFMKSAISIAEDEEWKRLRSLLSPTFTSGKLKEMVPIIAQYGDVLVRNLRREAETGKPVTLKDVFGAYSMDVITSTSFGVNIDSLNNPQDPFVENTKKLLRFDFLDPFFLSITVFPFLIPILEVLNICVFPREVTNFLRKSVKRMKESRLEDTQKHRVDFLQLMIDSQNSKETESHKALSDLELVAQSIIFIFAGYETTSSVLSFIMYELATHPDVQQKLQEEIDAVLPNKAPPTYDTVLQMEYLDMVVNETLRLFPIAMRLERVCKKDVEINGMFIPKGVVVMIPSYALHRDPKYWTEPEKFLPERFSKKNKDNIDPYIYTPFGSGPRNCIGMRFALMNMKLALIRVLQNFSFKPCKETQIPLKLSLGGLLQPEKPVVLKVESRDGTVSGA
Assay: qHTS Assay for Inhibitors and Substrates of Cytochrome P450 3A4 (AID 884); also: nearly all actives have a fitted effect of over 50% in size
Settings: recombinant CYP3A4, Luciferin-PPXE luminescence; series mostly up to 57.1 µM
How it was run: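 Luminescent readout of luciferin produced by CYP3A4 (20 nM) dealkylation of Luciferin-PPXE, 25 uM (its KM). NADPH-driven reaction ran 60 min at RT after 10 min compound preincubation; data scaled to 57 uM ketoconazole as 100% inhibition.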
For Nc1ncnc2c1ncn2[C@@H]1O[C@H](CO)C[C@@H]1O, the Potency was “inactive”.
With CCCCCCCCCCCC1=C(O)C(=O)C=C(O)C1=O the Potency was “inactive”.
For CCN(CC)CCOC(=O)c1ccc(N)cc1, the Potency was “inactive”.

Target: Cytochrome P450 3A4 (Homo sapiens) (UniProt P08684)
Assay: qHTS Assay for Activators of Cytochrome P450 3A4 (AID 885); also: nearly all actives have a fitted effect of over 65% in size
Settings: recombinant CYP3A4, Luciferin-PPXE luminescence, 60 min; series mostly up to 57.1 µM
How it was run: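 Activators are scored by enhanced luminescence from CYP3A4 conversion of luciferin-PPXE (25uM, equal to KM) to luciferin, after 60 min at RT with an NADPH-regenerating system.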
In the case of COCCCCC(=NOCCN)c1ccc(C(F)(F)F)cc1, the outcome is reported as “inactive”.
In the case of c1cc(-c2sc(-c3ccncc3)c(-c3ccncc3)c2-c2ccncc2)ccn1, the activity change, positive = activation is reported as -102% [at 11.4 µM] (inactive).
In the case of Clc1ccc(Cn2c(CN3CCCC3)nc3ccccc32)cc1, the outcome is reported as “inactive”.
With CS(=O)c1ccc(-c2nc(-c3ccc(F)cc3)c(-c3ccncc3)[nH]2)cc1 (stereo not given) the outcome was “inactive”.
In the case of COc1ccc(-c2coc3cc(O)ccc3c2=O)cc1, the outcome is reported as “inactive”.
With O=C1C(Cl)=C(NCCN2CCOCC2)C(=O)c2ncccc21 the outcome was “inactive”.
In the case of O=c1cc(-c2ccccc2)oc2cc(O)cc(O)c12, the outcome is reported as “inactive”.
In the case of COc1ccc(-c2coc3cc(O)cc(O)c3c2=O)cc1, the outcome is reported as “inactive”.
With c1ccc2c(Cc3c[nH]c4ccccc34)c[nH]c2c1 the outcome was “inactive”.
For O=c1cc(-c2ccccc2)oc2cc(O)c(O)c(O)c12, the outcome was “inactive”.

Target: Cytochrome P450 2D6 (Homo sapiens) (UniProt P10635)
Sequence (P10635 whole entry, looked up): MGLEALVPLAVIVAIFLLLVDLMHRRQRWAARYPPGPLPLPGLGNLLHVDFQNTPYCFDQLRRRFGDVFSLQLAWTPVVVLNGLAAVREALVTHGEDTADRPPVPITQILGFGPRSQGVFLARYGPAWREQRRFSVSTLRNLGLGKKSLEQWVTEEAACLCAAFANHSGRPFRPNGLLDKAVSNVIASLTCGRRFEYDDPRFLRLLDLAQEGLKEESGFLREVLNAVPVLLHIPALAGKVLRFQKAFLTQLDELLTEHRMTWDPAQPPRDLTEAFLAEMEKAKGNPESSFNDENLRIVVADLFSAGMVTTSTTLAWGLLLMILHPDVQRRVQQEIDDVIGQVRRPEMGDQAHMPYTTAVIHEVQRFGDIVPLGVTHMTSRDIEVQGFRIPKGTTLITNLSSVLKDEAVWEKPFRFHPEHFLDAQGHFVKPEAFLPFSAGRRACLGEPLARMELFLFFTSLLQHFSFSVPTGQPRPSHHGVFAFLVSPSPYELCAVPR
Assay: qHTS Assay for Inhibitors and Substrates of Cytochrome P450 2D6 (AID 891); also: nearly all actives have a fitted effect of over 60% in size; also: potency is read from the fitted curve at half-maximal effect
Settings: recombinant CYP2D6, luciferin-ME EGE luminescence; series mostly up to 57.1 µM
How it was run: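 Luminescent read-out of luciferin formed by 5 nM human CYP2D6 demethylating 30 uM Luciferin-ME EGE (Km level) over 60 min at room temperature after NADPH regeneration addition. Data normalized to full inhibition by 1.43 uM quinidine.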
For COCCCCC(=NOCCN)c1ccc(C(F)(F)F)cc1, the Potency was 3.98 µM (active).
With O=C1C[C@@H](c2ccc(O)cc2)Oc2cc(O)cc(O)c21 the Potency was “inactive”.
With Clc1ccc(Cn2c(CN3CCCC3)nc3ccccc32)cc1 the Potency was 1.26 µM (active) and 794 nM (active).
For COc1ccc(-c2coc3cc(O)cc(O)c3c2=O)cc1, the Potency was 31.6 µM (active).
In the case of CCCCCCCCCCCC1=C(O)C(=O)C=C(O)C1=O, the Potency is reported as “inactive and 2 µM (active)”.
For O=c1cc(-c2ccccc2)oc2cc(O)c(O)c(O)c12, the Potency was 31.6 µM (active).

Target: Cytochrome P450 2C19 (Homo sapiens) (UniProt P33261)
Sequence (P33261 whole entry, looked up): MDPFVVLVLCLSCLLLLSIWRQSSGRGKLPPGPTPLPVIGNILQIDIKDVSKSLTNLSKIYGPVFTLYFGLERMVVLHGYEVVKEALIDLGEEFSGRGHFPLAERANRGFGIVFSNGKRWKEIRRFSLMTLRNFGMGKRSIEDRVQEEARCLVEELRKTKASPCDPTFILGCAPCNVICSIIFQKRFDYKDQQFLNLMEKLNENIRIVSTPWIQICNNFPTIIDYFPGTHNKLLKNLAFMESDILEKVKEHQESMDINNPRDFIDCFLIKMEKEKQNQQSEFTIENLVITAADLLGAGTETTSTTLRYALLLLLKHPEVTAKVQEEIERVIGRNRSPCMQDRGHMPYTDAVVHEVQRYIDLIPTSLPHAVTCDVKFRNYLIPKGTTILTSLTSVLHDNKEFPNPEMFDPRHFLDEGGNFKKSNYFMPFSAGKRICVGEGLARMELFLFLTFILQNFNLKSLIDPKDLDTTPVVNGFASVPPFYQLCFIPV
Assay: qHTS Assay for Inhibitors and Substrates of Cytochrome P450 2C19 (AID 899); also: nearly all actives have a fitted effect of over 60% in size; also: potency is read from the fitted curve at half-maximal effect
Settings: recombinant CYP2C19, luciferin-H EGE luminescence; series mostly up to 57.1 µM
How it was run: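 Luminescent read-out of luciferin formed from Luciferin-H EGE (10uM, equal to KM). Enzyme 5nM in 50mM KPO4; compound added, 10 min at 37C, then NADPH regenerating system for 60 min at 37C. Full inhibition defined by 57uM ketoconazole.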
For COCCCCC(=NOCCN)c1ccc(C(F)(F)F)cc1, the Potency was 63.1 nM (active).
In the case of c1cc(-c2sc(-c3ccncc3)c(-c3ccncc3)c2-c2ccncc2)ccn1, the Potency is reported as 1580 nM (active).
For Clc1ccc(Cn2c(CN3CCCC3)nc3ccccc32)cc1, the Potency was 199 nM (active).
For CCN1CCC[C@H]1CNC(=O)c1cc(S(N)(=O)=O)ccc1OC, the Potency was “inactive”.
In the case of CS(=O)c1ccc(-c2nc(-c3ccc(F)cc3)c(-c3ccncc3)[nH]2)cc1 (stereo not given), the Potency is reported as 39.8 nM (active).
With O=c1cc(-c2ccccc2)oc2cc(O)cc(O)c12 the Potency was 794 nM (active).
For COc1ccccc1N1CCN(CCCNc2cc(=O)n(C)c(=O)n2C)CC1, the Potency was 7940 nM (active).
For COc1ccc(-c2coc3cc(O)cc(O)c3c2=O)cc1, the Potency was 7940 nM (active).
For O=c1cc(-c2ccccc2)oc2cc(O)c(O)c(O)c12, the Potency was 5010 nM (active).

Test system: not listed separately
Assay: Confirmation and Secondary Assay for Modulators of Hemoglobin Beta Chain Splicing at IVS2 654 locus (AID 910);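 also: HeLa cells stably carrying EGFP split by mutant beta-globin IVS2-654 intron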
Settings: HeLa EGFP-654 splicing reporter, GFP fluorescence, 48 h; series mostly up to 46.1 µM
How it was run: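 HeLa cells stably expressing EGFP interrupted by β-globin IVS2-654 intron, seeded overnight in Opti-MEM/2% FCS, then treated 2 days at 37 °C. Restored splicing read as total peak GFP intensity per well by laser scanning cytometry (488 nm excitation, 500–520 nm emission); 500 nM antisense PNA as control.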
In the case of O=C1NCC2(CCN(CCc3ccccc3)CC2)O1, the outcome is reported as “inactive”.
With C[C@]12CCC3c4ccc(O)cc4CCC3C1CCC2=O (stereo not given in full) the outcome was “inactive”.
For O=C(O)CCc1nc(-c2ccccc2)c(-c2ccccc2)o1, the outcome was “inactive”.
For Cc1cccc(C)c1OCC(C)N (stereo not given), the outcome was “inactive”.
In the case of COc1cc(O)c2c(c1)C(=O)c1cc(C)cc(O)c1C2=O, the outcome is reported as “inactive”.
For C[N+](C)(C)CCCCCC[N+](C)(C)C, the outcome was “inactive”.
With COc1ccc(-c2coc3cc(O)ccc3c2=O)cc1 the outcome was “inactive”.
In the case of CCN(CC)CCNC(=O)c1ccc(N)cc1, the outcome is reported as “inactive”.
With O=c1cc(-c2ccccc2)oc2cc(O)cc(O)c12 the outcome was “inactive”.
With COc1ccccc1N1CCN(CCCNc2cc(=O)n(C)c(=O)n2C)CC1 the outcome was “inactive”.
For COc1ccc(-c2coc3cc(O)cc(O)c3c2=O)cc1, the outcome was “inactive”.
With c1ccc2c(Cc3c[nH]c4ccccc34)c[nH]c2c1 the outcome was “inactive”.
For CC(C)NCC(O)COc1cccc2[nH]ccc12 (stereo not given), the outcome was “inactive”.
For COc1ccc(C2Sc3ccccc3N(CCN(C)C)C(=O)C2OC(C)=O)cc1 (stereo not given), the outcome was “inactive”.
For CCCCCCCCCCCC1=C(O)C(=O)C=C(O)C1=O, the outcome was “inactive”.
In the case of CCN(CC)CCOC(=O)c1ccc(N)cc1, the outcome is reported as “inactive”.
In the case of O=c1cc(-c2ccccc2)oc2cc(O)c(O)c(O)c12, the outcome is reported as “inactive”.
